# Assay results reported in PubChem BioAssay (NCATS).
# Results filed as inconclusive are left out. A number with no mark means an inactive call. The source made the active and inactive calls. The call rests on the fitted dose curve; in most records, active means well fitted inhibition curve with a large enough effect in the repeat runs; inconclusive means weak or mixed curves; inactive means no such curve, though single readings can be large or run the other way.
# Molecular target: Cytochrome P450 3A4 (Homo sapiens) (UniProt P08684)
# Sequence (P08684 whole entry, looked up): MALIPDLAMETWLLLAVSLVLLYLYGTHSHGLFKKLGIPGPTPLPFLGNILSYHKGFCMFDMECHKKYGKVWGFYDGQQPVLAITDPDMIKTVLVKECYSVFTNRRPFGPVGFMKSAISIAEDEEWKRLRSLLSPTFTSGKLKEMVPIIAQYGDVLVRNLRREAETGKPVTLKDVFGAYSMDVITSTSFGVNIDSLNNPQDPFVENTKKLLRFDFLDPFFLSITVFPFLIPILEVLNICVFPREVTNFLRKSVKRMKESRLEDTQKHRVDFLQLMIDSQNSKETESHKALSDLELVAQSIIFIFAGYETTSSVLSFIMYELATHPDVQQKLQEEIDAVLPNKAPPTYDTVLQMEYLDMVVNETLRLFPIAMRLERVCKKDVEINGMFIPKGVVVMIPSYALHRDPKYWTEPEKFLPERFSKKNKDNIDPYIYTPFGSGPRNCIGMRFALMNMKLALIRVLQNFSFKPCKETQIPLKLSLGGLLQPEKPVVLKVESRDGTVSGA
# Experiment: Cytochrome P450 family 3 subfamily A member 4 (CYP3A4) small molecule antagonists: luciferase qHTS assay (AID 1645841); further: nearly all actives have a fitted effect of over 45% in size
# Conditions: P450-Glo CYP3A4 enzyme assay, luciferin luminescence; series mostly up to 57.4 µM; activity change, negative = inhibition: at the top concentration
# Protocol: National Center for Advancing Translational Sciences [NCATS]
# Cytochrome P450 (CYP) enzymes are membrane-bound hemeproteins that play a key role in metabolism of drugs and xenobiotics. Assaying the effect of chemicals on CYP isozymes is useful to minimize the adverse drug reactions and toxicities in drug development process. Chemical compounds were tested for their effect on CYP enzyme activities by using P450-Glo (TM) screening systems (Promega Corporation, Madison, WI). These systems provide a luminescent method containing proluciferin substrates and are converted to luciferin products by CYP isozymes. The luciferin products formed are detected with a luciferin detection reagent, and the amount of light produced is proportional to CYP activity. P450-Glo (TM) CYP3A4 screening system (Catalog. No. V9910) was used to detect the compounds that interfere in CYP3A4 activity. The positive control compound used for CYP3A4 assay is ketoconazole (Sigma-Aldrich, St. Louis, MO).
# Two ul of enzyme-substrate mix was dispensed into medium binding white/solid 1536-well plates (Greiner Bio-One North America Inc., Monroe, NC) using a Flying Reagent Dispenser (FRD, Aurora Discovery, San Diego, CA). Test compounds dissolved in DMSO and positive control (ketoconazole) were transferred to the assay plates at 23 nl using a Pintool station (Wako, San Diego, CA). The assay plates were incubated at room temperature for 10 min. Then 2 ul of NADPH regeneration solution was added to each well of the assay plates using an FRD and incubated at room temperature for 1 h. The reaction was stopped by adding 4 ul of detection reagent using an FRD and after 20 min incubation at room temperature, the luminescence signal was measured using a ViewLux plate reader (Perkin Elmer, Shelton, CT). Data were expressed as relative luminescence units.
# Potency means the concentration at half of the fitted maximal effect.
SMILES,Potency,"activity change, negative = inhibition"
Nc1ccc(Cl)cc1N,7.96 µM (active),–
CCCN(CCC)c1c([N+](=O)[O-])cc(S(N)(=O)=O)cc1[N+](=O)[O-],8.44 µM (active),–
CC(C)NCC(O)c1ccc([N+](=O)[O-])cc1 (stereo not given),–,20.2%
CC(=O)[O][Hg][c]1ccccc1,7.76 µM (active),–
O=C(NCC1CCOCC1)c1cnc(Nc2ccc(Cl)cc2Cl)nc1C(F)(F)F,–,-16.7%
O=C(O)c1ccccc1O,–,-9.17%
O=C(O)CNC(=O)c1c(O)c2ccccc2n(Cc2ccccc2)c1=O,–,25.3%
O=[N+]([O-])c1ccc([As](=O)(O)O)cc1,–,-3.17%
CCCCc1ccc(C(=O)O)nc1,–,37.1%
CC[N+]1(CCOC(=O)C(O)(c2ccccc2)c2ccccc2)CCCCC1,–,-5.53%
